# Laboratory results published in the supplement of paper PMC8387472.
# Counter-ions that a name gives are not always drawn. ± gives the standard deviation of the averaged measurements.
# Tested on: mESC LDLR-Dup GFP reporter (SpCas9 MH-deletion repair)
# Test: fraction of GFP+ cells relative to DMSO control (fold change); higher = more MH-deletion repair to in-frame LDLR (or more editing)
# Conditions: 2 µM; 7 days post-transfection
row,SMILES,fraction of GFP+ cells
1,CCC[C@H](NC(=O)/C(C#N)=C/c1cccc(Br)n1)c1ccccc1 [Degrasyn (WP1130)],0.638 ± 0.12
2,O=NN(CCCl)C(=O)NCCCl [Carmustine],1 ± 0.078
3,CC(C)=CCC[C@](C)(O)[C@H]1CC[C@]2(C)[C@@H]1[C@H](O)C[C@@H]1[C@@]3(C)CC[C@H](O)C(C)(C)[C@@H]3[C@@H](O)C[C@]12C [(20S)-Protopanaxatriol],1.02 ± 0.14
4,O=C1CCc2c(ccc3ccccc23)O1 [Splitomicin],0.636 ± 0.11
5,C[C@H]1CNCCCN1S(=O)(=O)c1cccc2cncc(F)c12 [Ripasudil (K-115) hydrochloride dihydrate],1.31 ± 0.45
6,NC[C@@](O)(c1ccc(Cl)cc1)c1ccc(-c2cn[nH]c2)cc1,1.33 ± 0.93
7,C[C@H]1COc2c(N3CCN(C)CC3)c(F)cc3c(=O)c(C(=O)O)cn1c23 [Levofloxacin hydrate],0.935 ± 0.12
8,O=C(Nc1ccccc1)c1cc([N+](=O)[O-])ccc1Cl,1.96 ± 0.34
9,CN(C)CCCCC(=O)Nc1ccc(NC(=S)NC(=O)c2ccc(C(C)(C)C)cc2)cc1 [Tenovin-6],0.625 ± 0.2
10,Nc1nc(NC2CC2)cc(-c2cccc(Cl)c2Cl)n1,0.918 ± 0.2
11,CCCCCOC(=O)Nc1nc(=O)n([C@@H]2O[C@H](C)[C@@H](O)[C@H]2O)cc1F [Capecitabine],0.922 ± 0.39
12,CN(CCOc1ccc(CC2SC(=O)NC2=O)cc1)c1ccccn1 (stereo not drawn) [Rosiglitazone],1.48 ± 0.26
13,Nc1ccn(C[C@@H](CO)OCP(=O)(O)O)c(=O)n1 [Cidofovir],1.02 ± 0.1
14,O=c1ccn([C@@H]2O[C@H](CO)[C@@H](O)[C@H]2O)c(=O)[nH]1 [Uridine],1.24 ± 0.54
15,N=C(NOCC(O)CN1CCCCC1)c1cccnc1 (stereo not drawn),0.805 ± 0.12
16,O=c1oc2c(O)c(O)cc3c(=O)oc4c(O)c(O)cc1c4c23 [Ellagic acid],0.913 ± 0.11
17,CC(C)(O)C1CCC(C)(C2C(O)CC3(C)C4CC(O)C5C(C)(C)C(O)CCC56CC46CCC23C)O1 (stereo not drawn) [Cyclogalegenol],0.875 ± 0.24
18,CC1(C)CCC2=C(O1)c1ccccc1C(=O)C2=O [Beta-Lapachone],0.973 ± 0.027
19,Cc1ccc(CNc2ncnc3ccc(-c4ccc(CO)o4)cc23)o1,1.08 ± 0.19
20,COc1c2ccoc2cc2oc(=O)ccc12 [Bergapten],0.969 ± 0.32
21,COc1cc2ncnc(-n3nc(-c4ccccn4)nc3N)c2cc1OC,0.973 ± 0.34
22,CN1CCCC(n2nc(Cc3ccc(Cl)cc3)c3ccccc3c2=O)CC1 (stereo not drawn) [Azelastine HCl],0.868 ± 0.11
23,CC(=O)NCC(=O)N1[C@@H]2CC[C@H]1c1ccc(Nc3ncc(C(F)(F)F)c(NC4CCC4)n3)cc12,1.27 ± 0.73
